The panel holds about 83,000 compounds, 20% with a hit somewhere; the sample as a whole holds those more often.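 Note: values are percent growth. 100 is the growth of untreated cells, values between 100 and 0 indicate rising inhibition; between -100 and 0 indicates cell death.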 Unmarked numbers belong to inactive results. Activity calls are given as the source filed them. Rule for the calls: active = growth percent below 10; inactive = the rest.
Test system: MDA-MB-468 breast
Assay: NCI-60 one-dose screen, 48 h (100 = growth as untreated, 0 = no growth, -100 = all killed)
Details: 10 µM unless noted

`CCOC(=O)[C@@H](C)C[C@H](Cc1ccccc1)NC(=O)c1csc([C@@H](C[C@H](C(C)C)N(C)C(=O)CNC(=O)[C@H]2CCCCN2C)OC(C)=O)n1` was tested, and the growth was 28%.
`Oc1ccc(O)c2c1C1(Cl)C(Cl)=C(Cl)C2(Cl)C1(Cl)Cl` was tested, and the growth was 4.54% (active).
`CCOP(=O)(OCC)C(=O)N(CC)CC` gave a growth of 90.3%.
In the case of `COc1cc2c(c(OC)c1OC)-c1ccc(O)c(=O)cc1[C@@H](NC(C)=O)CC2`, the growth is reported as 62.8%.
Molecule `O=C([O][Hg][CH2]C1COCC([CH2][Hg][O]C(=O)c2ccccc2)O1)c1ccccc1` (stereo not drawn) has a growth of 22.7%.
In the case of `C[C@]12CC[C@H]3[C@@H](CCC4=CC(=O)CC[C@@H]43)[C@@H]1CC[C@@H]2OC(=O)N(CCCl)N=O`, the growth is reported as -22.1% (active).
For `C#Cc1cccc(Nc2nc(Cl)nc3cc(NC(=O)CF)ccc23)c1`, the growth was 61.5%.
Work on `CC[C@H](C)[C@H](NC(=O)[C@H]1CCCCN1C)C(=O)N(C)[C@H](C[C@@H](OC(C)=O)c1cccc(C(=O)N[C@@H](Cc2ccccc2)C[C@H](C)C(=O)OC)n1)C(C)C` yielded a growth of 40.9%.
In the case of `O=P(O)(Nc1ccccc1)Nc1ccccc1`, the growth is reported as 90.2%.
In the case of `COc1ccc(NC([Se])=NC23CC4CC(CC(C4)C2)C3)cc1`, the growth is reported as -15.6% (active).
In the case of `C[C@]12CCc3sc(Nc4ccc(F)cc4)nc3C1=CC[C@@H]1[C@@H]2CC[C@]2(C)C(=O)CC[C@@H]12`, the growth is reported as 40.8%.
`Nc1nc(=S)nc(N)[nH]1` showed a growth of 99.3%.
With `CCOC(=O)[C@@H](C)C[C@H](Cc1ccccc1)NC(=O)c1csc([C@@H](C[C@H](C(C)C)N(C)C(=O)[C@H](CCC(C)C)NC(=O)[C@H]2CCCCN2C)OC(C)=O)n1` the growth was 5.73% (active).
